TDP-43 yeast inh = rescues yeast growth from TDP-43 toxicity | TDP-43 expressing yeast growth rescue, BacTiter-Glo, 24 h | Potency, µM (doses to about 46.1 µM), without a hit: top-dose growth rescue (activation), usual class: activators | 1.8% of 410,000 active | AID 652104; note: % of control where 0% means no effect; nearly all actives have a fitted effect of over 50% in size
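In this qHTS, compounds that restore growth of yeast expressing TDP-43 appear as activators. Cells (OD600=0.02, galactose medium, raffinose-pregrown) are incubated with compound 24 hr at 30 deg C and growth is quantified by BacTiter-Glo.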
FUS suppressor = FUS proteinopathy suppression in yeast; S. cerevisiae FUS-expressing, growth rescue, OD600, 24 h; Potency, µM (series often up to 76.6 µM), hits mostly activators; 0.24% of 390,000 active; AID 1347120;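 note: plate controls were DMSO vehicle for no effect and reference control for full effect; nearly all actives have a fitted effect of over 55% in size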
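Toxicity suppression screen in FUS-yeast. Cells induced with 2% galactose, starting OD 0.005, treated 24hr at 30C with compounds at multiple final concentrations; growth by OD600.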
aSyn yeast inh = alpha-synuclein toxicity inhibition in yeast. AID 652106. Yeast expressing alpha-synuclein, growth rescue, BacTiter-Glo, 24 h. Potency, µM (series often up to 46.1 µM), for the others: at the top dose growth rescue (activation), actives largely listed as activators. 0.14% of 370,000 active; note: % of control where 0% means no effect; nearly all actives have a fitted effect of over 65% in size
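Rescue of yeast growth: cells expressing toxic alpha-synuclein, induced in galactose at OD600 0.02, incubated with compound 24 h at 30 C. ATP luminescence quantified growth; inhibitors of toxicity appear as activators.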
Abeta yeast res = compounds reversing amyloid beta toxicity in yeast; yeast expressing A-beta42, growth rescue, OD600, 48 h; response scale: 0% DMSO, 100% iron-clioquinol control; Potency, µM (titrated, usually from 46.1 µM), most hits filed as activators; 0.063% of 410,000 active; AID 1347071; note: nearly all actives have a fitted effect of over 55% in size
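Growth rescue measured by 600 nm absorbance after 48 h yeast culture at 30 C with compound. Values normalized between DMSO and an equimolar ferric chloride plus clioquinol control.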
* marks the source's active call; other numbers are inactive results; i = inactive; ? = inconclusive; . = not tested or not shown; ! = repeats disagree; [ ] = remark or other dose. The list is not random: actives were taken first. Their share in the collection is about 2.1%. Calls come from the whole dose curve; as a rule, active = well fitted curve in the direction sought with a large enough effect; inconclusive = small, poorly fitted or top-dose-only effect, or another doubt; inactive = no such curve, though single readings can be large; an effect the other way counts as inactive or inconclusive. Potency is the fitted concentration of half-maximal effect.

SMILES | TDP-43 yeast inh | FUS suppressor | aSyn yeast inh | Abeta yeast res
O=C(NCCc1ccc(Cl)cc1)C1(c2ccccc2)CC1 | 14µM* | i | 16% | i
CCOC(=O)C1=C(O)c2ccccc2C(=O)/C1=C\c1ccc(C)cc1 | 3.2µM* | . | -76% | i
CC(=O)N1c2ccccc2C(=O)C1N1CCN(c2ccc(F)cc2)CC1 (configuration not stated) | ? | i | . | i
Cc1ccccc1-c1cc(-c2ccccc2O)n[nH]1 | 11µM* | i | 7% | i
CCn1ccc2c(OCC(=O)Nc3ccc(C)c(Cl)c3)cccc2c1=O | 22µM* | ? | . | i
COc1cccc(-c2nnc3sc(-c4ccccn4)nn23)c1 | -5% | i | 3% | i
COc1ccc(N=C2SC(CC(=O)Nc3ccccc3)C(=O)N2CCc2ccccn2)cc1 (configuration not stated) | 21% | . | -2% | i
O=C(NC(=S)NCc1ccccc1)c1cccs1 | 13µM* | i | -13% | ?
CCCn1c(CN2CCN(c3ccc(OC)cc3)CC2)nc2c1c(=O)[nH]c(=O)n2C | -1% | i | . | i
CC1Cc2cc(S(=O)(=O)NCCc3ccc(Cl)cc3)ccc2N1C(=O)C1CCC1 (configuration not stated) | 18µM* | i | . | ?
Cc1ccc(S(=O)(=O)CCC(=O)c2cccc([N+](=O)[O-])c2)cc1 | 18µM* | i | -48% | i
O=C1CCCc2c1[nH]c1ccccc21 | 21% | i | 0% | i
COC(=O)c1ccsc1NC(=O)CCc1ccccc1 | ? | i | 0% | i
COC(=O)[C@]12C[C@H](CC(=O)N3CCC(c4ccccc4)CC3)C(=O)N(Cc3ccc(Cl)cc3Cl)C1=C[C@H](C(C)(C)C)O[C@@H]2C | . | i | . | .
COc1ccc(CNS(=O)(=O)c2cc(C(=O)Nc3cc(Cl)cc(Cl)c3)ccc2F)cc1 | 14µM* | i | . | i
C=C1CCC[C@]2(C)C[C@H]3OC(=O)C(CN4CCCCC4CO)[C@H]3CC12 (some centres not stated) | 13µM* | i | -15% | i
NC(=O)c1ccc(Br)c(S(=O)(=O)N2CCCCC2)c1 | -5% | i | 1% | i
CCn1c(/C=C\c2ccccc2C)nc2ccccc2c1=O | 22µM* | i | -5% | i
N#CC(=C(\N)Sc1ccccc1N)/C(C#N)=C(/N)Sc1ccccc1N | . | . | -77% | .
O=C(NCc1ccco1)C1CCCN(S(=O)(=O)c2ccc(F)cc2)C1 (configuration not stated) | . | i | . | .
CC(C)Oc1ccc(CNS(=O)(=O)c2ccc3c(c2)C(C)(C)C(=O)N3C)cc1 | 23% | i | . | i
CC1(C(=O)Nc2ccc3c(c2)OCCO3)CCN1C(=O)c1ccccc1CCc1ccccc1 (configuration not stated) | 14µM* | i | 2% | i
O=C(c1ccncc1)N1CC[C@H]2[C@H](CCCN2Cc2ccccc2)C1 | . | i | . | .
Clc1nc(NCC2CCCO2)c2[nH]cnc2n1 (configuration not stated) | . | . | 10% | .
COc1ccc(NC(=O)Cn2c(=O)n(CCc3ccccc3)c(=O)c3c4c(sc32)CCCC4)cc1 | ? | i | . | i
SMILES | TDP-43 yeast inh | FUS suppressor | aSyn yeast inh | Abeta yeast res
Cc1ccc2oc(-c3cc(NC(=O)c4ccco4)ccc3Cl)nc2c1 | 9% | i | . | i
CN(CC(=O)Nc1cccc(F)c1)C(=O)c1ccc(-c2ccc(Cl)cc2)o1 | 22µM* | i | 15% | i
COC(=O)C[C@@H]1CC[C@H]2[C@@H](COc3ccc(NC(=O)NC(C)C)cc3C(=O)N2C)O1 | . | i | . | .
CCC1(C(=O)c2ccc(Cl)cc2)C2c3ccccc3OC(=O)C21C(=O)Nc1ccccc1 (configuration not stated) | 2% | . | 14µM* | i
N/C(=N\OC(=O)c1ccccc1)c1ccccn1 | -20%[0.397 µM] | i | -34% | i
O=C(NC(=S)Nc1cccc2cccnc12)c1cccs1 | 13% | i | 16µM* | i
CCOc1cccc(NC(=O)C2CC(=O)N(C)C(=Nc3ccccc3)S2)c1 (configuration not stated) | ? | i | 20µM* | ?
COc1cc(NC(=O)c2csc(-c3ccncc3)n2)cc(C(=O)Nc2cccc(C(F)(F)F)c2)c1 | 20µM* | ? | 1% | i
O=C(CSc1nnc(-c2cccnc2)n1Cc1ccco1)Nc1ccc(F)cc1Cl | . | i | . | .
CN(C)S(=O)(=O)Oc1cccc(C(=O)Nc2ccccc2Cl)c1 | 14µM* | i | 2% | i
O=C(c1cc(-c2ccccc2)n[nH]1)N1CCc2c([nH]c3ccccc23)C1c1ccccn1 (configuration not stated) | 18µM* | ? | ? | ?
Cc1cc(C)c(S(=O)(=O)NCc2ccc3c(c2)OCO3)cc1C | ? | i | 20% | i
C[C@H]1[C@@H](OC(=O)NCc2cccc(C(F)(F)F)c2)CC[C@@]23CCCN2C(=O)CCC[C@@H]13 | . | i | . | .
CCOC(=O)c1ccc(NC(=O)c2nc[nH]c2C(=O)N[C@@H](C)C(=O)OC(C)(C)C)cc1 | 28µM* | i | 6% | i
CCOC(=O)Nc1ccc2c(c1)[C@@]1(CC(=O)N(CC(C)C)C1c1ccccc1)C(=O)N2C (some centres not stated) | . | i | . | .
CC(C)c1ccc(NC(=O)OC2CCC23CCC(c2ccccc2)CC3)cc1 (configuration not stated) | . | i | . | .
COc1ccc(-c2csc(CCn3nc(C)cc3C)n2)cc1 | 18µM* | i | -7% | i
Cc1ccccc1CS(=O)(=O)Cc1ccc(C(=O)Nc2ccccc2C)o1 | . | i | . | .
OC[C@@H]1[C@@H](c2ccccc2)C(c2cccc(Cl)c2)=NN1c1ccccc1 | -80% | ? | -69% | i
CCOc1ccccc1CNS(=O)(=O)c1cc(-c2onc(C)c2C)ccc1OC | 22% | ? | . | i
O=C(NCc1ccc2c(c1)OCO2)c1ccc(COc2cccc(Cl)c2)o1 | 14µM* | i | ? | ?
COc1ccc(/C(N)=N/OC(=O)CCC2CCCC2)cc1OC | ? | i | 1% | i
CCc1nn(CCCC(=O)N2CCN(c3cccc(OC)c3)CC2)c(=O)c2cc3occc3n12 | 5% | i | . | i
CCc1nn(CCCC(=O)N2CCN(c3cc(Cl)ccc3C)CC2)c(=O)c2cc3occc3n12 | 35µM* | ? | . | i
CCc1ccc2oc(C(=O)Nc3cccnc3)c(C)c2c1 | -9% | i | -2% | i
CCOC(=O)c1sc(Nc2nc3cc4c(cc3s2)OCO4)cc1C | 19% | i | 4% | i
COc1cc2cncnc2cc1OCCCCC(N)=O | . | . | -1% | .
CCc1ccc(Nc2ncnc3sc4c(c23)CCCC4)cc1 | 20µM* | i | 0% | i
O=C(NCc1cccc(Cl)c1)c1ccc(-n2cncn2)c2ccoc12 | 35µM* | i | 3% | i

From PubChem BioAssay
